The values that follow come from PubChem BioAssay AID1987 (The Scripps Research Institute Molecular Screening Center, 2009).

Screen size: about 320,000 compounds; about 560 (0.17%) were called active. This excerpt belongs to a sample that is enriched for actives. A number with no mark means an inactive call.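 Rule for the calls: active = inhibition above the campaign's mean inhibition across all tested compounds plus 3 SD (cut at about 9.5% in these data); inactive = the rest.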

In this test the target is Serine/threonine-protein phosphatase 5 (Homo sapiens) (UniProt P53041). Kind of test: inhibition of human PP5 catalytic activity – biochemical, fluorescence, primary screen (AID 1987).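 Note: 0% = DMSO only and 100% = 100 µM cantharidin control.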 The conditions noted are these: purified PP5c, OMFP substrate fluorescence; at 6.7 µM; hits give high values.
Serine/threonine-protein phosphatase 5 (Homo sapiens), sequence (P53041 whole entry, looked up): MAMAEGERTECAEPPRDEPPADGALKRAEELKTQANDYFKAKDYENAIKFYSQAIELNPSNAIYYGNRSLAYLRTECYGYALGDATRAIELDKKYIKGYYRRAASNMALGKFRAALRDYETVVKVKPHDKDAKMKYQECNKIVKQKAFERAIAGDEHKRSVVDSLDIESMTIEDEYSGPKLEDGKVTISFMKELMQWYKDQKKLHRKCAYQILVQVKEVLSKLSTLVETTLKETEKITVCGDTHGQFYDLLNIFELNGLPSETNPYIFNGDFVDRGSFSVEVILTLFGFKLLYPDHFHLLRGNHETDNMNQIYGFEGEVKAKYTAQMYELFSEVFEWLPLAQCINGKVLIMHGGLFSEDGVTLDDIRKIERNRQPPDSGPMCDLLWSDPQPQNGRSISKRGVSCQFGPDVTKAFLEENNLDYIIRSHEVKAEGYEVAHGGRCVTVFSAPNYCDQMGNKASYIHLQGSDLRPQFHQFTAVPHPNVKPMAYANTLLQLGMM
Regarding `CC(C)Oc1ccc(C(CC(=O)N2CCOCC2)C(C)C)cc1` (configuration not stated), the inhibition is 0.66%.

With `CCOC(=O)c1c(NC(=O)C2CCN(S(=O)(=O)c3ccc(Cl)cc3)CC2)sc2c1CCCC2`, the inhibition was 0.34%.

Regarding `CCOC(=O)Nc1ccc2c(c1)N(C(=O)CN1CCN3CCCC3C1)c1ccccc1CC2` (configuration not stated), the inhibition was 10.7% (active).

As to `COc1ccc(C(=O)NCc2ccc(C)cc2)cc1S(=O)(=O)N1CCCC1`, the inhibition was -1.31%.

With `CCc1nnc(NC(=O)c2cc(S(=O)(=O)N3CCCCC3)ccc2C)s1`, the inhibition was 3.35%.

On to `CCOC(=O)c1sc(N(Cc2ccccc2)C(=O)CN2C(=O)CN(C)C2=O)nc1C`, for which the inhibition is -1.26%.

`CCN(C(=O)COc1ccc(C(=O)c2ccccc2)cc1)c1ccccc1`: the inhibition was 0.04%.

As for `CC(C)(C)C(=O)NNC(=O)c1ccc(Oc2cc(Cl)cc(Cl)c2)o1`, the inhibition is -2.8%.

On to `O=Cc1c(Nc2ccccc2Cl)nc2ccccn2c1=O`, for which the inhibition is -0.13%.

On to `O=C(O)CCc1nc2cc(Cl)ccc2n(Cc2ccccc2)c1=O`, for which the inhibition is -2.07%.

In the case of `CC1CCCCC1NC(=O)C1CCCN1S(=O)(=O)c1cccc2nsnc12` (configuration not stated), the inhibition was -5.55%.

Take `CC1(C)O[C@@H]2[C@H](O1)[C@@H](COS(=O)(=O)O)O[C@H]2n1cnc2c(=O)[nH]cnc21`: the inhibition was 0.9%.

As for `Cn1ccnc1SCC(=O)Nc1ccc2c(c1)OCCO2`, the inhibition was 2.87%.

`COc1ccc(-n2nnnc2SCc2nc(N)nc(N3CCOCC3)n2)cc1`: the inhibition is 0.58%.

For the molecule `O=c1ccc2c(-c3ccccc3S(=O)(=O)O)c3ccc(O)c(O)c3oc-2c1O`, the inhibition is 9.92% (active).

For the molecule `Nc1nnc(SCC(=O)NCC(=O)Nc2ccc(F)c(F)c2F)s1`, the inhibition was -0.64%.

With `CC(C)(C)C(=O)Nc1c(Br)c(C2CC2)nn1-c1ccccc1`, the inhibition is 0.27%.

In the case of `Cc1cc(C)n(-c2nnc(N3CCN(c4ccccc4)CC3)nn2)n1`, the inhibition is -0.74%.

With `COC(=O)c1cc(NC(=O)C2C3C=CC(C3)C2C(=O)O)cc(C(=O)OC)c1` (configuration not stated), the inhibition is 1.39%.

Turning to `CCC(=C/c1sc2ccc3ccccc3c2[n+]1C)/C=C1\Sc2ccc3ccccc3c2N1C`, the inhibition was 13% (active).

For `Cc1sc(NC(=O)C2C3CCC(O3)C2C(=O)O)c(C(=O)OC(C)C)c1-c1ccc(Cl)cc1` (configuration not stated), the inhibition was 15.1% (active).

Regarding `C[C@@]12C(=O)N(c3cccc(Br)c3)C(=O)N1[C@H](c1ccc(Cl)cc1)[C@@H]1C(=O)N(C3CCCCC3)C(=O)[C@@H]12`, the inhibition was 9.7% (active).

For the molecule `Cc1cccn2cc(-c3cccc(S(=O)(=O)N4CCCCC4)c3)nc12`, the inhibition is 0.22%.

Consider `COc1cccc(CNC(=O)CCC2CCCN(C(=O)c3cc(C)[nH]n3)C2)c1` (configuration not stated), for which the inhibition is -3.1%.

Consider `Cc1cccc(NC(=O)c2cccc(C(=O)Nc3cccc(C)c3C)n2)c1C`, for which the inhibition is -0.92%.

On to `CCOC(=O)C1=C(CC)OC(N)=C(C#N)C1c1ccc(F)cc1F` (configuration not stated), for which the inhibition was -1.28%.

As to `O=Cc1cn(-c2ccccc2)nc1-c1ccccn1`, the inhibition was 0.89%.

Regarding `COc1ccc(OC)c(C(=O)c2coc3ccc(OC)cc23)c1`, the inhibition was 3.44%.

For the molecule `Cc1nc(NC(CC(C)C)C(=O)O)c2nc(C)oc2n1` (configuration not stated), the inhibition was 11.7% (active).

With `Nc1nc(SCC(=O)NN(c2ccccc2)c2ccccc2)n[nH]1`, the inhibition is -0.37%.

Take `CC(=O)NCc1ccc(S(=O)(=O)NC2CCN(Cc3ccccc3)CC2)cc1`: the inhibition was 2.13%.

On to `O=C(C1=C[C@H](C2CC2)C[C@H](OCc2ccc(CO)cc2)O1)N1CCN(Cc2ccccc2)CC1`, for which the inhibition is 1.72%.

As to `Cc1ccc(Cn2c(C)c3cnn(CC(=O)NCc4ccccn4)c(=O)c3c2C)cc1`, the inhibition was -1.29%.

On to `CCN(CC(=O)NC1CCS(=O)(=O)C1)c1nc(-c2cccnc2)nc2ccccc12` (configuration not stated), for which the inhibition was -1.12%.

As to `CCn1nnc(NC(=O)c2cc(Cl)c(OC)c(Cl)c2)n1`, the inhibition was 0.92%.

Consider `COc1ccc(NC(=S)SC)cc1OC`, for which the inhibition was 3.15%.

Consider `CN1CCN(CCCNC(=O)c2ccc(/C=C3\Oc4ccccc4N(Cc4ccc(Cl)cc4)C3=O)cc2)CC1`, for which the inhibition was 4.83%.

Take `CC(=O)c1c(C)[nH]c(C(=O)Nc2cc(S(=O)(=O)N(C)C)ccc2C)c1C`: the inhibition is 3.8%.

In the case of `O=C(CSc1ncnc2sccc12)N1CCN(C(=O)c2cccs2)CC1`, the inhibition is 0.16%.

In the case of `CCc1c(O)nc(SCC(=O)Nc2ccccc2)n(C(C)CC)c1=O` (configuration not stated), the inhibition was 4.45%.

`Cc1ccc(-n2nc(-c3ccco3)cc2C(=O)NCc2cccnc2)cc1`: the inhibition was 2.97%.

For the molecule `O=C1C(C=NCC2CCCO2)=C(O)c2ccccc21` (configuration not stated), the inhibition is 2.92%.

In the case of `O=C(N=C1SC2CS(=O)(=O)CC2N1c1cc(Cl)ccc1Cl)C1CC1` (configuration not stated), the inhibition is -1.21%.

Consider `COC(=O)c1ccccc1NC(=O)CSc1n[nH]c(-c2ccncc2)n1`, for which the inhibition was 2.98%.

With `CC1CCCC(C)N1C(=O)COC(=O)COc1ccccc1C#N` (configuration not stated), the inhibition is -0.87%.

For the molecule `O=C(O)C1CCC(CNS(=O)(=O)c2ccc(Br)cc2)CC1` (configuration not stated), the inhibition was -2.97%.

As to `COc1ccc(S(=O)(=O)NNC(=O)Nc2ccc(C)cc2)c(OC)c1`, the inhibition was 0.5%.

Consider `CC1Cc2cc(/C(O)=C3\C(=O)C(=O)N(Cc4cccnc4)C3c3ccccc3F)ccc2O1` (configuration not stated), for which the inhibition is -0.96%.

With `CCNc1nc(NC(C)C)nc(N2CC(=O)N(CC(=O)OCC)C2=N)n1`, the inhibition is -0.1%.

For `CN(C)c1nc(N)nc(CSc2ccccn2)n1`, the inhibition was 1.71%.

For `O=C(O)c1n[nH]nc1-c1ccccc1`, the inhibition was 50.7% (active).

Turning to `CC(C)(C)c1cc[n+](-c2[nH]c(=O)sc2/C=N/N=C(\[O-])c2ccccc2)cc1`, the inhibition is -0.11%.

As to `COc1cc(C(=O)Nn2c(O)c(C3=c4ccccc4=NC3=O)sc2=S)ccc1O`, the inhibition is -1.88%.

Consider `COCCN1C=C2C(=O)C(C)(OC(=O)C3CCCC3)C(=O)C=C2C=C1c1ccsc1` (configuration not stated), for which the inhibition is 11.1% (active).

As for `CC1(c2cccc([N+](=O)[O-])c2)CC(C)(C)N(C(=O)c2ccccc2)c2ccccc21` (configuration not stated), the inhibition is 3.32%.

For the molecule `CC(C)(C)N1C(=O)[C@H]2[C@@H](c3ccc(Br)cc3)N3C(=O)N(c4cccc(Cl)c4)C(=O)[C@@]3(C)[C@H]2C1=O`, the inhibition is 5.22%.

For the molecule `Cc1ccc(CCN2CC(C(=O)O)CC2=O)cc1` (configuration not stated), the inhibition was 5.13%.
